Screening results from PubChem.
Shown is part of a subset that was picked to be rich in hits.
KDM5B inh = blocks human KDM5B histone demethylase activity. Q9UGL1. KDM5B demethylase, FDH-coupled NADH fluorescence (FDH is formaldehyde dehydrogenase). Potency, µM (doses to about 57.7 µM), actives largely listed as inhibitors. hit rate 2.6% among 220,000; active = well fitted inhibition curve with a large enough effect; also: 0% is about no effect; nearly all actives have a fitted effect of over 70% in size
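Measured: NADH fluorescence change, 30 min, RT. System: KDM5BΔAP 200 nM final, H3K4me3 peptide, α-KG, Fe(II), ascorbate, NAD⁺ plus FDH, pH 7.5 HEPES. Compounds: titrated, 10 min pre-incubation with enzyme.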
Active calls of the source: *; i = inactive; ! = a repeat was not active. Potency is read from the fitted curve at half-maximal effect.

SMILES | KDM5B inh
O=C(NCc1ccnc2[nH]ccc12)c1ccncc1 | i
N#CC(/C(=N/S(=O)(=O)c1ccccc1)c1ccccc1)c1nc2ccccc2s1 (centres undefined) | i
O=C(Cn1c(=O)nc(-c2ccccc2)c2cc(Cl)ccc21)NCc1ccccc1 | i
O=C(NCC1CCCO1)c1ccnc(-c2nnc3ccc(Nc4ccccc4)nn23)c1 (centres undefined) | i
Cc1ccccc1Cn1cc(-c2ccncc2)cc1C(=O)N1CCCC(C)C1 (centres undefined) | i
COc1ncccc1-c1cc(C(=O)N2CCCC(OC)C2)c2c(c1)ncn2C (centres undefined) | i
COc1ccccc1CNC(=O)CSc1nc2ccccc2nc1N1CCCC1 | i
Cc1cccc(C)c1-c1cc(C(=O)N2CCC(C#N)CC2)c2cnn(C)c2n1 | i
COC(=O)c1ccc(NC(=O)C(NC(=O)c2ccccc2)C(C)C)c(C)c1 (centres undefined) | i
COc1ccc(-c2cc(N3CCN(C(=O)Cc4cccc(C)c4)CC3)n[nH]2)cc1 | i
COc1ccc(-c2ccc(Cn3ccnc3)cn2)c2ccc(C)nc12 | 25µM*
O=C(NC1CCCN(c2nc3ncccc3o2)C1)c1ccc(C(F)(F)F)cc1 (centres undefined) | i
CCCCOc1cccc(-c2cc(C(=O)O)c3ccccc3n2)c1 | i
COc1ccc(C(=O)NC2CCN(c3cc(-c4ccccc4)[nH]n3)CC2)c(OC)c1 | i
Cc1ccccc1C(=O)N1CC[C@](O)(c2ccccc2)[C@H](N(C)C)C1 | i
COc1cccc(C(=O)N2CCC(n3cc(-c4nc(-c5ccccc5)no4)nn3)C2)c1 (centres undefined) | i
Cc1sc2nc(CN3CCOCC3)nc(N(C)CC(=O)Nc3cccc(F)c3)c2c1C | i
O=C(O)c1ccc(-c2nc3ncccc3[nH]2)cc1 | 28µM*!
COc1cccc(CN2CCCCCCN(C)C(=O)[C@@H]3CCC[C@@H]32)n1 | i
Cc1ccc(C(=O)NC[C@H]2O[C@@H](CC(=O)N3CCN(c4ccccn4)CC3)[C@H](O)[C@@H]2O)cc1 | i
O=C(Cn1cnnn1)N1CCc2onc(-c3cccc4ccccc34)c2C1 | 32µM*
CCCCCCCCC#CC#Cc1cccc(C(=O)O)c1 | i
O=C(NCC1Cn2cccc2C(=O)N1Cc1ccccc1)c1cccc2nccnc12 (centres undefined) | i
CCCc1nnc(C[C@@H]2C[C@@H](C(C)C)[C@H](CO)C=C2C)o1 | i
COc1ccc(OC)c(NC(=O)c2cc3n(n2)CC(c2ccc4c(c2)OCO4)OC3)c1 (centres undefined) | i
SMILES | KDM5B inh
N#CCCn1c(SCC(=O)Nc2ccc(N3CCCCC3)cc2)nc2ccccc21 | i
Clc1ccc2nc(-c3cccc(Br)c3)cn2c1 | i
CCCNC(=O)CSc1ncc(-c2ccccc2)o1 | i
O=C(NCCc1ccccn1)C1CCC(=O)N(C2CCCCCC2)C1 (centres undefined) | i
C=CC[N+](CC)(CC)CC#Cc1cccc(C)c1 | i
COc1cc(-c2ccnc3nc(CCc4ccccc4)nn23)cc(OC)c1OC | 14µM*
O=C(NCC1CC1)c1cc(C2CC2)nc2onc(C3CCCNC3)c12 (centres undefined) | 89µM*
O=C(CCc1ncc(-c2ccc(F)cc2F)o1)NCc1ccc(C(=O)N2CCCC2)cc1 | i
CCc1ccc2c(c1)-c1ccccc1S(=O)(=O)N2CC(=O)Nc1ccccc1C(F)(F)F | i
Cc1cc(=O)n(CC(=O)Nc2cccc(C(F)(F)F)c2)c(N2CCC(C)CC2)n1 | i
CC1=C/C(=N/NC(=S)Nc2c(C)cccc2C)CC1 | i
c1cn(-c2ccc3ncsc3c2)c(-c2cc3n(n2)CCCNC3)n1 | 3.5µM*
CCOc1ccc(C(=O)NCCn2ccn3nc(-c4ccc(OC)cc4)cc3c2=O)cc1 | 8.9µM*
COc1ccc(NC(=O)N2CCn3nnc(CCC(=O)N4CCOCC4)c3C2)cc1 | i
CCOC(=O)C(NC(=O)CCNC(=O)c1ccccc1)C(=O)OCC | i
Cc1noc2c(NC3CCN(C)CC3)cc(-c3cccs3)nc12 | i
CC(C)c1ccc(C#N)c(N2CC[C@H](N3CCOCC3)[C@H](CCCO)C2)n1 | 28µM*
O=C(Nc1ccc(Cl)cc1)c1nc2c(o1)CCN(Cc1ccccc1)CC2 | 32µM*
COc1c(C)cnc(CN2CCN(C(C(=O)O)c3c[nH]c4ccc(Br)cc34)CC2)c1C (centres undefined) | i
Ic1cccc(-c2nc(-c3ccccc3)no2)c1 | i
S=C(NCc1ccccc1)NC1CCCC1 | i
O=C(N[C@@H]1C[C@H]2CC[C@@H]1C2)c1c(Cl)cccc1Cl | i
O=C1COc2ccc(-c3cc(F)cc(F)c3)nc2CN1Cc1ccccc1F | i
Clc1cccc(NN=C2c3ccccc3-c3ccccc32)c1 | i
O=C(NCCc1ccc(Cl)cc1)c1cc2ccccn2n1 | i
SMILES | KDM5B inh
N#CC(c1nc2ccccc2nc1N1CCCCC1)S(=O)(=O)c1cccc(Cl)c1 (centres undefined) | i
O=C(CCOc1ccccc1)Nc1cnc2ccccc2c1 | i
O=[S+]([O-])(Nc1cccnc1)c1ccc2c(c1)OCCN(CC1CCOCC1)C2 | i
CN1CCN(C(=O)CCC[C@@H]2[C@H]3CCCN4CCC[C@@H](CN2Cc2ccccc2)[C@@H]34)CC1 | 32µM*
O=C1COc2cc(S(=O)(=O)CCC(=O)N3CCN(Cc4ccccc4)CC3)c(Cl)cc2N1 | i
COc1cc2nc(-c3cc4c(c(OC)c3)OCCNC4)cc(C)c2cc1OC | 32µM*
COc1ccc(-c2c(C)nn3c(-c4ccccc4)cc(C)nc23)cc1OC | i
COc1ccc(C(=O)N2CCC(Cc3nc(C4CC4)n[nH]3)CC2)cn1 | i
CC(C)CC(=O)NCCCCNC(=O)CC(C)C | i
C=C(C)Cn1c(N2CCOCC2)nc2c1c(=O)[nH]c(=O)n2C | i
Cc1ccc(CN2CCCC3(COc4ccccc4C(=O)N3)C2)cc1 (centres undefined) | 35µM*
Cc1ccc(-c2ccsc2C(=O)NCc2ccccn2)cc1 | i
O=C(Cc1csc(-c2ccc(F)cc2)n1)Nc1ccnn1Cc1ccc(Cl)cc1 | i
CC1(C(=O)NCc2cccnc2)CCCc2cnc(Nc3ccccc3)nc21 (centres undefined) | i
NS(=O)(=O)c1ccc(CNc2nccc(-c3cccnc3)n2)cc1 | 32µM*
Cc1ccc(S(=O)(=O)N2CCN(C(=O)c3c(-c4c(F)cccc4Cl)noc3C)CC2)cc1C | i
N#Cc1cccc(NC(=O)CCCNC(=O)C2CC2)c1 | i
CCOc1ccc(CNC2CC2)cc1 | i
Cc1ccc(C2Cn3cnc(C(=O)N4CCC(C(=O)NCc5ccccc5)CC4)c3CO2)cc1 (centres undefined) | i
CN(C)CCNC(=O)c1cnc2c(c1)N(Cc1ccccc1)CCC2 | 35µM*
CC1(CCCCN2CCOCC2)COc2ccc(C(=O)NCc3ccc(F)cc3)cc2N1 (centres undefined) | 28µM*
CC(CNC(=O)c1cc(C2CC2)nc2ccccc12)c1ccccc1 (centres undefined) | i
Cc1ccc(C(=O)/C=C/c2cccc(/C=C/C(=O)c3ccc(C)o3)c2)o1 | i
